According to PubChem BioAssay (NCI):
Compounds without any hit were thinned out: in the full panel of roughly 79,000, 15% have a hit. Cut-off read from the data, not from the text of the source: active = growth inhibition above about 70%; inactive = the rest.

What was measured:
[1] = NCI Yeast Anticancer Drug Screen. Data for the rad52 strain (AID 147);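 note: 0% = growth of vehicle-treated control cultures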; conditions: S. cerevisiae rad52 mutant growth inhibition, active compounds read high
Method in brief: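 Genetically altered yeast (DNA damage repair defect) treated with compound; inhibition calculated relative to vehicle.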

[2] = NCI Yeast Anticancer Drug Screen. Data for the wt1 strain (AID 149);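 note: 0% = growth of vehicle-treated wt1 cultures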; conditions: S. cerevisiae wt1 strain (SPY 50644) growth inhibition, active compounds read high
Method in brief: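 wt1 strain grown with compound or vehicle; inhibition taken from the growth difference.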

[3] = NCI Yeast Anticancer Drug Screen. Data for the rad50EPP+ strain (AID 151);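 note: 0% = growth of vehicle-treated control cultures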; conditions: S. cerevisiae rad50 mutant strain, active compounds read high
Method in brief: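 Strain rad50EPP+; compound exposure; % growth inhibition vs vehicle.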

[4] = NCI Yeast Anticancer Drug Screen. Data for the mgt1 strain (AID 153); conditions: S. cerevisiae mgt1 mutant growth inhibition, active compounds read high
Method in brief: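 Read-out: yeast growth inhibition vs vehicle control. Strain mgt1, drawn from a panel altered in DNA damage repair or cell cycle control.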

[5] = NCI Yeast Anticancer Drug Screen. Data for the rad50 strain (AID 155);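 note: 0% = growth of vehicle-only cultures of the same strain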; conditions: S. cerevisiae rad50 strain growth inhibition, active compounds read high
Method in brief: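 DNA repair mutant yeast, compound exposure, growth read-out; inhibition is taken relative to vehicle.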

[6] = NCI Yeast Anticancer Drug Screen. Data for the mec2-1 strain (AID 157); conditions: S. cerevisiae mec2-1 strain, active compounds read high
Method in brief: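 Cells of the genetically defined mec2-1 yeast strain are incubated with test compound. Inhibition of growth is calculated against vehicle-treated controls.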

[7] = NCI Yeast Anticancer Drug Screen. Data for the rad14 strain (AID 159);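 note: 0% = growth of vehicle-treated control cultures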; conditions: S. cerevisiae rad14 strain growth inhibition, active compounds read high
Method in brief: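 DNA repair-defective yeast, compound-exposed; % growth inhibition derived by comparison with vehicle-treated controls.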

[8] = NCI Yeast Anticancer Drug Screen. Data for the sgs1 mgt1 strain (AID 161);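 note: 0% = growth of cultures given vehicle only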; conditions: S. cerevisiae sgs1 mgt1 strain, active compounds read high
Method in brief: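 Mutant yeast exposed to compound; growth scored against vehicle-only wells.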

[9] = NCI Yeast Anticancer Drug Screen. Data for the CLN2oe strain (AID 163);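 note: 0% = growth of vehicle-only control cultures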; conditions: S. cerevisiae CLN2oe strain, active compounds read high
Method in brief: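 Strain altered in cell-cycle control, incubated with compound; growth compared to solvent-treated controls.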

[10] = NCI Yeast Anticancer Drug Screen. Data for the cln2 rad14 strain (AID 165);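 note: 0% = growth equal to vehicle treated cultures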; conditions: S. cerevisiae cln2 rad14 strain, active compounds read high
Method in brief: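 The screen exposed genetically defined yeast (cln2 rad14) to test compounds and scored growth inhibition relative to vehicle-treated controls.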

[11] = NCI Yeast Anticancer Drug Screen. Data for the bub3 strain (AID 167); conditions: S. cerevisiae bub3 mutant strain, active compounds read high
Method in brief: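 In this screen, a yeast mutant lacking normal mitotic checkpoint function is challenged with compound. Relative growth versus vehicle gives the inhibition value.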

[12] = NCI Yeast Anticancer Drug Screen. Data for the wt2 strain (AID 169);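 note: 0% = growth of vehicle-treated yeast cultures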; conditions: S. cerevisiae wt2 strain growth inhibition, active compounds read high
Method in brief: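 Steps: yeast strain treated with compound; growth recorded; inhibition calculated relative to cultures given vehicle alone.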

[13] = NCI Yeast Anticancer Drug Screen. Data for the mlh1 strain (AID 171);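 note: 0% = growth of vehicle-treated control cultures of the same strain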; conditions: S. cerevisiae mlh1 strain growth inhibition, active compounds read high
Method in brief: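 Yeast screen: mutant strain plus compound, growth scored against vehicle control wells.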

[14] = NCI Yeast Anticancer Drug Screen. Data for the sgs1 strain (AID 173);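 note: 0% = growth of vehicle-only control cultures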; conditions: S. cerevisiae sgs1 mutant, active compounds read high
Method in brief: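 Inhibition of yeast growth served as the measure. The mutant strain was treated with each compound, and growth was normalised to cultures receiving vehicle alone.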

[15] = NCI Yeast Anticancer Drug Screen. Data for the mlh1 rad18 strain (AID 175); conditions: S. cerevisiae mlh1 rad18 strain growth inhibition, active compounds read high
Method in brief: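 Compound-treated yeast growth, normalised to vehicle controls. Strain bears defined DNA repair mutations.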

[16] = NCI Yeast Anticancer Drug Screen. Data for the rad18 strain (AID 177); conditions: S. cerevisiae rad18 mutant growth inhibition, active compounds read high
Method in brief: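 Inhibition values reflect reduced yeast growth compared with vehicle-treated controls, using a strain engineered with a DNA damage repair defect.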

[17] = at 5.0 µM (retest, dose inferred, filed as 0.5)
[18] = at 50.0 µM (retest, dose inferred, filed as 5.0)

Measured: growth inhibition

CCN(CC)CCCNc1ccc([N+](=O)[O-])c2nc3ccc(OC)cc3c(NCCCN(CC)CC)c12
inactive: [1]; at 1.2 µM 15% | [1]; at 3.7 µM 6% | [1]; at 11.0 µM 9% | [1]; at 33.0 µM 11% | [1]; at 100.0 µM 19% | [2]; at 1.2 µM -81% | [2]; at 3.7 µM 0% | [2]; at 11.0 µM -2% | [2]; at 33.0 µM -2% | [2]; at 100.0 µM 0% | [3]; at 1.2 µM 0% | [3]; at 3.7 µM 3% | [3]; at 11.0 µM 4% | [3]; at 33.0 µM 9% | [3]; at 100.0 µM 13% | [4]; at 1.2 µM 2% | [4]; at 3.7 µM 2% | [4]; at 11.0 µM 3% | [4]; at 33.0 µM 1% | [4]; at 100.0 µM 1% | [5]; at 1.2 µM -2% | [5]; at 3.7 µM -1% | [5]; [17] 23% | [5]; at 11.0 µM -1% | [5]; at 33.0 µM 4% | [5]; [18] 18% | [5]; at 50.0 µM 66.5% | [5]; at 100.0 µM 9% | [6]; at 1.2 µM -1% | [6]; at 3.7 µM 2% | [6]; [17] 6% | [6]; at 11.0 µM -2% | [6]; at 33.0 µM 1% | [6]; [18] 26% | [6]; at 50.0 µM 5.05% | [6]; at 100.0 µM 1% | [7]; at 1.2 µM -1% | [7]; at 3.7 µM 0% | [7]; at 11.0 µM -1% | [7]; at 33.0 µM 0% | [7]; at 100.0 µM 1% | [8]; [17] -8% | [8]; [18] 20% | [8]; at 50.0 µM 13% | [9]; at 1.2 µM -10% | [9]; at 3.7 µM -9% | [9]; at 11.0 µM -4% | [9]; at 33.0 µM -6% | [9]; at 100.0 µM -2% | [10]; [17] 43% | [10]; [18] 57% | [10]; at 50.0 µM 24.8% | [11]; at 1.2 µM -6% | [11]; at 3.7 µM -7% | [11]; [17] 14% | [11]; at 11.0 µM -7% | [11]; at 33.0 µM -6% | [11]; [18] 6% | [11]; at 50.0 µM 13.4% | [11]; at 100.0 µM -4% | [12]; at 1.2 µM -2% | [12]; at 3.7 µM 0% | [12]; at 11.0 µM 1% | [12]; at 33.0 µM -1% | [12]; at 100.0 µM 0% | [13]; at 1.2 µM 0% | [13]; at 3.7 µM -2% | [13]; at 11.0 µM 0% | [13]; at 33.0 µM -2% | [13]; at 100.0 µM -1% | [14]; at 1.2 µM 2% | [14]; at 3.7 µM 5% | [14]; at 11.0 µM 2% | [14]; at 33.0 µM 1% | [14]; at 100.0 µM 1% | [15]; [17] 13% | [15]; [18] 37% | [15]; at 50.0 µM 0.2% | [16]; at 1.2 µM 0% | [16]; at 3.7 µM 0% | [16]; at 11.0 µM 6% | [16]; at 33.0 µM 4% | [16]; at 100.0 µM 7%

CC1(C)C(O)OC(O)C1(C)C (stereo not drawn)
inactive: [1]; at 1.2 µM 0% | [1]; at 3.7 µM 0% | [1]; at 11.0 µM 2% | [1]; at 33.0 µM 7% | [1]; at 100.0 µM 30% | [2]; at 1.2 µM 0% | [2]; at 3.7 µM 0% | [2]; at 11.0 µM 4% | [2]; at 33.0 µM 2% | [2]; at 100.0 µM 8% | [3]; at 1.2 µM 0% | [3]; at 3.7 µM -1% | [3]; at 11.0 µM 2% | [3]; at 33.0 µM 1% | [3]; at 100.0 µM 12% | [4]; at 1.2 µM -1% | [4]; at 3.7 µM -1% | [4]; at 11.0 µM 2% | [4]; at 33.0 µM 16% | [4]; at 100.0 µM 10% | [5]; at 1.2 µM -1% | [5]; at 3.7 µM -2% | [5]; [17] 15% | [5]; at 11.0 µM 0% | [5]; at 33.0 µM 5% | [5]; [18] 8% | [5]; at 50.0 µM 69% | [5]; at 100.0 µM 25% | [6]; at 1.2 µM 0% | [6]; at 3.7 µM 2% | [6]; [17] 1% | [6]; at 11.0 µM 2% | [6]; at 33.0 µM 6% | [6]; [18] -10% | [6]; at 50.0 µM 29.4% | [6]; at 100.0 µM 23% | [7]; at 1.2 µM -2% | [7]; at 3.7 µM -2% | [7]; at 11.0 µM 0% | [7]; at 33.0 µM 3% | [7]; at 100.0 µM 22% | [8]; [17] -9% | [8]; [18] 14% | [8]; at 50.0 µM 58.5% | [9]; at 1.2 µM -10% | [9]; at 3.7 µM -3% | [9]; at 11.0 µM 0% | [9]; at 33.0 µM -5% | [9]; at 100.0 µM 3% | [10]; [17] 32% | [10]; [18] 7% | [10]; at 50.0 µM 24.4% | [11]; at 1.2 µM -7% | [11]; at 3.7 µM -7% | [11]; [17] -8% | [11]; at 11.0 µM -6% | [11]; at 33.0 µM -8% | [11]; [18] -13% | [11]; at 50.0 µM 37.4% | [11]; at 100.0 µM -6%
